This passage reports Potency results from PubChem BioAssay (Tox21).

Values without a mark were called inactive. Results filed as inconclusive are left out. The source made the active and inactive calls. Unless noted, calls come from the whole dose curve.

Assay [1] is described as follows: Nuclear factor erythroid 2-related factor 2/antioxidant responsive element (Nrf2/ARE) small molecule agonists: qHTS cell viability counter screen in human keratinocytes (AID 1919968; active = well fitted curve in the direction sought with a large enough effect in the repeat runs; an effect the other way counts as inactive or inconclusive; note: nearly all actives have a fitted effect of over 55% in size; note: potency is the fitted concentration of half-maximal effect). Put shortly:
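After a 5 h attachment period, ARE-reporter keratinocytes were dosed with compounds in DMSO and then cultured 23 h at 37 C. Cell viability came from CellTiter-Fluor signal read after a further 1 h.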
In general terms: qHTS replaces the single test concentration by a dilution series.

Assay [2] in a line: Nuclear factor erythroid 2-related factor 2/antioxidant responsive element (Nrf2/ARE) small molecule agonists: luciferase reporter gene qHTS assay in human keratinocytes (AID 1919969). Note: nearly all actives have a fitted effect of over 35% in size. Note: potency is the fitted concentration of half-maximal effect. In general terms: Reporter assays use an easily measured gene product as a stand-in for the process of interest.
Assay [3] deals with Gonadotropin-releasing hormone receptor (Homo sapiens) (UniProt P30968). As to the kind of experiment: Human gonadotropin-releasing hormone receptor (GnRHR) small molecule agonists, calcium flux assay in GnRHR-HEK293 cells (AID 1920063). Note: nearly all actives have a fitted effect of over 35% in size. The essentials: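 We seeded human GnRHR-expressing HEK293 cells for 18 hours, loaded them with calcium dye for an hour at 37 C, added test compounds, and recorded fluorescence intensity kinetically for three minutes.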
Chain of Gonadotropin-releasing hormone receptor (Homo sapiens) (P30968 whole entry, looked up): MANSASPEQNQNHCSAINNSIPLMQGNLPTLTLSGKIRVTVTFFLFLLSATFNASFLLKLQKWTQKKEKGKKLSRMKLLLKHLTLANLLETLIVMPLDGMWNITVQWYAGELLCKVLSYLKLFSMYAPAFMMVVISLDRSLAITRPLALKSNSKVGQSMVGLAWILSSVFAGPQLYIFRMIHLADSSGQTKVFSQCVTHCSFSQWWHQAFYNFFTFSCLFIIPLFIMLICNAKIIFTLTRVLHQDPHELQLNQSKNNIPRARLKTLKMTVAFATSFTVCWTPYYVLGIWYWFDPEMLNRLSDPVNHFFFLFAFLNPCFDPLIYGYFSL

Assay [4] concerns the target KiSS-1 receptor (Homo sapiens) (UniProt Q969F8). Description: Human kisspeptin (KISS1R) small molecule agonists, calcium flux assay in KISS1R-HEK293 cells (AID 1920064; active = well fitted curve in the direction sought with a large enough effect in the repeat runs; an effect the other way counts as inactive or inconclusive). Put shortly: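 Kinetic calcium assay, 1 s sampling over 3 min at Ex/Em 480/540, in HEK293 cells engineered with human KISS1R; compounds delivered in DMSO after 1 h dye loading.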
(In general: Calcium flux is commonly read through the fluorescence of an indicator in the cells.)

The nature of assay [5]: G protein-coupled receptor (GPCR) small molecule agonists, calcium flux assay: HEK293 wild type cell line counter screen (AID 1920065). The essentials:
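Calcium-sensitive dye, loaded 1 h at 37 C into cells cultured 18 h, reports compound-evoked calcium release as fluorescence (Ex/Em 480/540), measured over 3 min. Agonist mode; 15-point titrations, triplicate.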

The nature of assay [6]: p53 small molecule agonists, cell-based qHTS assay with human liver microsomes (AID 1963577).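 Note: p53 response element beta-lactamase reporter cells with liver microsomes plus NADPH.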 Put shortly:
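16 h, 37 C exposure of p53RE-bla cells to compounds with human liver microsomes and NADPH (0.5 mg/mL final each); detection via LiveBLAzer mixture, 2 h dark at room temperature.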

Assay [7] is described as follows: p53 small molecule agonists, cell-based qHTS assay with rat liver microsomes (AID 1963578). Put shortly:
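With rat liver microsomes and NADPH present (0.5 mg/mL final each), p53RE-bla cells are treated with compound for 16 h at 37 C. LiveBLAzer detection mixture is then applied for 2 h at room temperature in the dark.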

A short description of assay [8]: p53 small molecule agonists, cell-based qHTS assay with rat liver microsomes: qHTS cell viability counter screen (AID 1963580). Note: nearly all actives have a fitted effect of over 45% in size. Note: potency is the fitted concentration of half-maximal effect. The essentials: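 Viability is assessed in parallel with the p53 reporter read: HCT-116 p53RE-bla cells receive compounds plus rat microsomes and NADPH (0.5 mg/mL final apiece), incubate 16 h at 37 C, and then CellTiter-Glo luminescence is recorded.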

Assay [9] can be described thus: p53 small molecule agonists, cell-based qHTS assay: qHTS cell viability counter screen (AID 1963581). Note: nearly all actives have a fitted effect of over 45% in size. Put shortly: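 Following 5 h attachment, HCT-116 p53RE-bla cells took up compound for 16 h at 37 C; the reporter was read with B/G FRET substrate (2 h RT), and viability then via CellTiter-Glo ATP luminescence.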
Assay [10] has as its target 5-hydroxytryptamine receptor 2A (Homo sapiens) (UniProt P28223). Description: 5-hydroxytryptamine receptor 2A (HTR2A) small molecule antagonists, cell-based qHTS assay (AID 1963586). Note: nearly all actives have a fitted effect of over 45% in size. Put shortly:
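Antagonist-mode intracellular calcium assay: DOI (4 nM) added after 5 min compound pre-incubation at room temperature to dye-loaded HTR2A-CHO cells. Fluorescence followed for 3 min, sampled every second.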

Assay [11] shares this target. Description: 5-hydroxytryptamine receptor 2A (HTR2A) small molecule agonists, cell-based qHTS assay (AID 1963587). Note: nearly all actives have a fitted effect of over 30% in size. Note: potency is the fitted concentration of half-maximal effect. The essentials: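 CHO cells stably expressing human HTR2A, plated 18 h, loaded with calcium dye 1 h at 37 C. Agonist mode: compounds added and intracellular calcium fluorescence recorded kinetically for 2 min at 1 sec intervals.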
The target of assay [12] is Muscarinic acetylcholine receptor M1 (Homo sapiens) (UniProt P11229). As to the kind of experiment: Cholinergic receptor muscarinic 1 (CHRM1) small molecule antagonists, cell-based qHTS assay (AID 1963588). Note: nearly all actives have a fitted effect of over 40% in size. The essentials: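 CHRM1-CHO calcium-flux assay, antagonist mode. Cells were seeded 18 h, dye-loaded 1 h at 37 C and given compound for 5 min at RT, then acetylcholine was added at 50nM. FDSS fluorescence was read 3 min; 15 concentrations, three runs.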
Chain of Muscarinic acetylcholine receptor M1 (Homo sapiens) (P11229 whole entry, looked up): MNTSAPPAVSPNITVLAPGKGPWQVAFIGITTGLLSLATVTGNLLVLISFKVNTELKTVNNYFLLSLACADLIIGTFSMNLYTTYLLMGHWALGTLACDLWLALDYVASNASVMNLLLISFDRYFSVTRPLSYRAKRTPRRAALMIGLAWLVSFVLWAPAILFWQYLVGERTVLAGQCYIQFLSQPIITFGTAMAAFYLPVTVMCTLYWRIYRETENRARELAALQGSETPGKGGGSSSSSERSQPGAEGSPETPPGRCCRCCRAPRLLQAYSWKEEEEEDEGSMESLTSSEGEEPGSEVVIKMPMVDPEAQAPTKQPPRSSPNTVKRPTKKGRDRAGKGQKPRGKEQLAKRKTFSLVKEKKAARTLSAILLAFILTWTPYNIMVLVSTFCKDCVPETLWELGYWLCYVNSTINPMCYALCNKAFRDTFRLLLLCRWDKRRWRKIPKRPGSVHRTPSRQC

Assay [13] has the same target. Description: Cholinergic receptor muscarinic 1 (CHRM1) small molecule agonists, cell-based qHTS assay (AID 1963589). Note: nearly all actives have a fitted effect of over 35% in size. The essentials:
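Measures agonist-induced intracellular calcium rise. Stable human CHRM1 CHO line, 1 h dye load at 37 C, compounds from DMSO, kinetic fluorescence read.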

Assay [14] is described as follows: cAMP Responsive Elements (CRE) small molecule antagonists, cell-based qHTS assay (AID 1963591; active = well fitted inhibition curve with a large enough effect in the signal ratio in the repeat runs, not every such curve was filed as active; the % refers to the signal ratio; note: potency is the fitted concentration of half-maximal effect). The essentials:
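HEK293T cells carrying a CRE-driven beta-lactamase reporter receive compound and NKH477 (0.25 uM final) for 3 h. Fluorescence from LiveBLAzer B/G FRET substrate is read after 2 h at room temperature.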

Assay [15] concerns the target Beta-2 adrenergic receptor (Homo sapiens) (UniProt P07550). Description: Adrenergic beta2 receptor (ADRB2) small molecule antagonists, cell-based qHTS assay (AID 1963592). Note: series mostly up to about 92 µM; nearly all actives have a fitted effect of over 50% in size. The essentials:
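Cells (CHO, stable ADRB2 overexpression) incubated 18-20hr at 37C; compounds added from DMSO; agonist mix (1nM isoproterenol, 100uM IBMX, 25uM Ro-20-1724) added; 0.5hr RT; d2-cAMP and anti-cAMP-cryptate added; 1hr RT; 665/615 nm read.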

Assay [16] deals with D(2) dopamine receptor (Homo sapiens) (UniProt P14416). Description: Dopamine D2 receptor (DRD2) small molecule agonists, cell-based qHTS assay (AID 1963594). Note: nearly all actives have a fitted effect of over 35% in size. Note: potency is the fitted concentration of half-maximal effect. The essentials: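 HEK293 cells stably expressing human DRD2, pre-treated with PDE inhibitor Ro20-1724 (0.1 mM final) and compound 10 min at room temperature, then stimulated with NKH477 (200nM […]) for 30 min. cAMP read by HTRF (665/620 nm).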
Chain of D(2) dopamine receptor (Homo sapiens) (P14416 whole entry, looked up): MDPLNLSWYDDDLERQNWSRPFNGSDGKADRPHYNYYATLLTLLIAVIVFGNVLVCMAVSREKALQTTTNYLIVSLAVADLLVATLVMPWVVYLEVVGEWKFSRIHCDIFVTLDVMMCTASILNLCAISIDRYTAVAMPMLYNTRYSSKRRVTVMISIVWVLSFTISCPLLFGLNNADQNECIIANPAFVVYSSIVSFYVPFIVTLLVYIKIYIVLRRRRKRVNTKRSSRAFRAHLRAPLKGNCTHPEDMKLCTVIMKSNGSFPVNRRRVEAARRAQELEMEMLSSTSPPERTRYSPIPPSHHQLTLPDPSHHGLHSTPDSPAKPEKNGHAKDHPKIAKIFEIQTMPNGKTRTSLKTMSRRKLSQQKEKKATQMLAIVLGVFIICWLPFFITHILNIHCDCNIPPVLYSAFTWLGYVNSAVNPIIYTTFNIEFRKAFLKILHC

For assay [17] the target is unchanged. Description: Dopamine D2 receptor (DRD2) small molecule antagonists, cell-based qHTS assay (AID 1963595; active = well fitted inhibition curve with a large enough effect in the signal ratio in the repeat runs, with a control signal flat; the % refers to the signal ratio). Put shortly: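 Antagonism was scored as restored cAMP in HEK293-DRD2 cells. These cells were stimulated with 200 nM NKH477 and 12 nM quinpirole for 30 min at room temperature, in the presence of 0.1 mM Ro20-1724.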
Assay [18] is described as follows: p53 small molecule agonists, cell-based qHTS assay (AID 1963582; active = well fitted activation curve with a large enough effect in the signal ratio in the repeat runs, not every such curve was filed as active; the % refers to the signal ratio). Put shortly:
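In this cell-based concentration-response screen, a p53 response element drives beta-lactamase; cells received DMSO-borne compounds after 5 h culture and were incubated a further 16 h before FRET substrate development.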

Assay [19] in a line: cAMP Responsive Elements (CRE) small molecule agonists, cell-based qHTS assay (AID 1963590). The essentials:
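A CRE-responsive beta-lactamase reporter in HEK 293T cells was used. Treatment ran 3 h at 37 C; detection used LiveBLAzer B/G FRET substrate for 2 h at room temperature.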

Assay [20] in a line: p53 small molecule agonists, cell-based qHTS assay with human liver microsomes: qHTS cell viability counter screen (AID 1963579). Note: nearly all actives have a fitted effect of over 45% in size. The essentials:
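In this multiplexed counter screen, the reporter plates were subsequently treated with CellTiter-Glo so that cell viability, reflected by luminescence, could be recorded for p53RE-bla cells dosed 16 h with compounds under microsomal activation (HLM and NADPH).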

Chain of Beta-2 adrenergic receptor (Homo sapiens) (P07550 whole entry, looked up): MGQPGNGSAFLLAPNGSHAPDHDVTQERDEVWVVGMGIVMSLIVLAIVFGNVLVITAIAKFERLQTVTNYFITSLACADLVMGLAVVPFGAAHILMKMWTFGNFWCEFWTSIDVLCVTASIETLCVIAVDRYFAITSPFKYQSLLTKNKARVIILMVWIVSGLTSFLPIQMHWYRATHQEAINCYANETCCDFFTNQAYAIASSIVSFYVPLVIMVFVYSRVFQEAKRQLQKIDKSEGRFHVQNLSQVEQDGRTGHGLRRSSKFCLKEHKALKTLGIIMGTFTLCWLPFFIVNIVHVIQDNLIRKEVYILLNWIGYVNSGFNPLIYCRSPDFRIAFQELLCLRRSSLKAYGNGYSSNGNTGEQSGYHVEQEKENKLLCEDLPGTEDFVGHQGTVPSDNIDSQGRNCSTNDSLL
Chain of KiSS-1 receptor (Homo sapiens) (Q969F8 whole entry, looked up): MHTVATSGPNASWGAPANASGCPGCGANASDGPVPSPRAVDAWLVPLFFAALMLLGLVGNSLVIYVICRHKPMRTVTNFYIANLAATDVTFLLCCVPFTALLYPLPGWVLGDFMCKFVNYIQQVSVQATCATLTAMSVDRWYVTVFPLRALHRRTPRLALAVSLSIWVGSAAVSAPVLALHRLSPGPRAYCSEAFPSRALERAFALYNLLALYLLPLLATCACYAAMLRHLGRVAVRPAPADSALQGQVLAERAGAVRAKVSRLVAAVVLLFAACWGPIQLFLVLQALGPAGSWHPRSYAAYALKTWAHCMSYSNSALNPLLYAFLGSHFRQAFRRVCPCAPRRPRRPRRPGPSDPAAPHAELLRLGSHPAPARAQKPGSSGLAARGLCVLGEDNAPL
Chain of 5-hydroxytryptamine receptor 2A (Homo sapiens) (P28223 whole entry, looked up): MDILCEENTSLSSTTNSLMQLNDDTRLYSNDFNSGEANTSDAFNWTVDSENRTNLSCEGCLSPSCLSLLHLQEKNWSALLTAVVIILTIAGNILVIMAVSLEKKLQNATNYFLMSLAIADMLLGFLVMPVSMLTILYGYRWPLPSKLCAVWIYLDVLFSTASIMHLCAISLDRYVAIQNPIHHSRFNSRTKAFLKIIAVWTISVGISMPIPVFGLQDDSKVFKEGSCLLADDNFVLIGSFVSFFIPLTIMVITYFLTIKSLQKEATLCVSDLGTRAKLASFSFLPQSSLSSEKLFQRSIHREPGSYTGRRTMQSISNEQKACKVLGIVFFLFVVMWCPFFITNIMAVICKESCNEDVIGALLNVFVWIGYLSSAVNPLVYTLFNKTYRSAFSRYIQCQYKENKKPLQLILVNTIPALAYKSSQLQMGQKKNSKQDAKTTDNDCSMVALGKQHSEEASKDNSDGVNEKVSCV

As for `O=C(CCl)C(Cl)Cl`, the Potency in assay [1] is 19.5 µM (active); in [2], 7.77 µM (active); in assay [8], 13 µM (active); in [14], 21.9 µM (active). Further, the Potency result in assay [3], in [4], in assay [5], in [6], in assay [7] and in assay [9] was “inactive” each time. For the same compound, the Potency result in [10], in assay [11], in [12], in assay [13], in assay [15] and in assay [16] was “inactive” throughout. In addition, the Potency result in [17] is “inactive”.
Consider `CS(=O)(=O)c1cc(C(F)(F)F)ccc1C(=O)c1cnoc1C1CC1`, for which the Potency result in assay [1], in assay [2], in [3], in assay [4], in assay [5] and in assay [6] was “inactive” throughout. For the same compound, the Potency entry in assay [7], in assay [9], in assay [18], in assay [10], in assay [11] and in [13] was “inactive” in each case. Moreover, the Potency entry in assay [19], in [14] and in assay [17] was “inactive” throughout.
On to `CC1NCCOC1c1ccccc1` (stereo not drawn), for which the Potency result in [1], in [2], in assay [3], in assay [4], in assay [5] and in assay [6] was “inactive” each time. The Potency entry in assay [7], in assay [8], in assay [9], in assay [18], in assay [12] and in [13] was “inactive” in each case. Besides, the Potency result in assay [19], in [14], in [15] and in assay [17] was “inactive” each time. Besides, in assay [16], the Potency was 14.1 µM (active).
Regarding `O=C(Nc1ccc2[nH]ccc2c1)c1cc2cc(F)ccc2n1Cc1cccc(F)c1`, the Potency was 24.3 µM (active) in assay [1] and 61.1 µM (active) in [14]. In addition, the Potency entry in [2], in assay [3], in assay [4], in [5], in assay [6] and in assay [7] was “inactive” in each case. For the same compound, the Potency entry in assay [8], in [10], in [11], in assay [12], in assay [13] and in assay [19] was “inactive” in each case. The Potency entry in assay [15], in assay [16] and in assay [17] was “inactive” throughout.
As to `CC(=O)C(Cl)C(=O)N(C)C` (stereo not drawn), the Potency entry in assay [1], in [3], in [4], in assay [5], in [6] and in assay [7] was “inactive” throughout. Also, the Potency result in assay [8], in assay [9], in [18], in assay [10], in assay [12] and in assay [13] was “inactive” each time. The Potency entry in [19], in assay [14], in assay [15], in assay [16] and in assay [17] was “inactive” each time. Further, the Potency in [2] was 68.6 µM (active).
Take `ClCc1cccc(Cl)c1`: the Potency entry in [1], in assay [2], in [3], in assay [4], in assay [5] and in [6] was “inactive” throughout. The Potency result in assay [7], in assay [20], in assay [9], in [18], in assay [11] and in assay [12] was “inactive” in each case. The Potency result in assay [13], in assay [19], in assay [14], in [15] and in assay [17] was “inactive” throughout.
For `O=c1[nH]c(Cl)c(Cl)cc1Cl`, the Potency result in [1], in [2], in assay [3], in [4], in assay [5] and in assay [6] was “inactive” in each case. The Potency entry in assay [7], in assay [20], in [9], in assay [10], in assay [11] and in assay [12] was “inactive” throughout. The Potency entry in assay [13], in assay [15], in assay [16] and in assay [17] was “inactive” each time.
As to `CNC(C)Cc1ccccc1OC` (stereo not drawn), the Potency result in assay [1], in assay [2], in assay [3], in assay [4], in assay [5] and in [6] was “inactive” in each case. The Potency result in [7], in assay [20], in assay [9], in assay [12], in [13] and in [19] was “inactive” throughout. Further, the Potency entry in assay [14], in [16] and in [17] was “inactive” throughout. Moreover, the Potency in assay [11] is 0.848 µM (active).
